These results are taken from PubChem BioAssay (NCATS).

Records with an inconclusive call do not appear. Activity calls are given as the source filed them. Calls come from the whole dose curve; as a rule, active = well fitted cell-killing curve with a large enough effect; inconclusive = small, poorly fitted or top-dose-only effect, or effect the other way; inactive = flat fitted curve, though single readings scatter. Where a SMILES comes first, the peptide text is derived from it. [ ]: non-standard residue; d: D form.
% is set by controls: 0 for no effect and ±100 for the full control effect.

The subject of the test is HeLa. Nature of the test: Primary qHTS to identify gynecologic anti-cancer compounds using libraries of approved drugs and bioactive compounds (AID 1345084). Note: nearly all actives have a fitted effect of over 55% in size. The following applies: Gynecologic cancer cell panel viability, ATPlite luminescence, 48 h; series mostly up to 57.5 µM; activity change, negative = cytotoxicity: at the top concentration. An outline of the steps:
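Luminescence from the ATPlite ATP-monitoring reagent indicates viable cell number; lower signal means cytotoxicity. Cells received compound 16 h after seeding and were exposed for 48 h across five concentrations.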
As for `COC1=CC(=O)O[C@@H](/C=C/c2ccccc2)[C@@H]1O`, the “activity change, negative = cytotoxicity” value is 13.6% (inactive). The value for `C[C@@H]1O[C@@H](O[C@@H]2[C@@H](O)[C@@H](O)[C@H](O[C@@H]3[C@@H](O)[C@@H](O[C@]4(CO)O[C@H](CO)[C@@H](O)[C@@H]4OC(=O)/C=C/c4ccc(O)cc4)O[C@H](CO)[C@H]3OC(=O)/C=C/c3ccc(O)cc3)O[C@H]2C)[C@H](O)[C@H](O)[C@H]1O` was 11% [at 11.6 µM] (inactive). The value for `COC(=O)[C@@H]1C2CC3c4[nH]c5ccccc5c4CCN3CC2CC[C@@H]1O` (some centres undefined) was 5% (inactive); that for `C[C@@H]1O[C@@H](O[C@H]2[C@H](OC(=O)[C@]34CCC(C)(C)C[C@H]3C3=CCC5[C@@]6(C)CC[C@H](O[C@@H]7O[C@H](CO[C@@H]8OC[C@H](O)[C@H](O)[C@H]8O)[C@@H](O)[C@H](O)[C@H]7O)C(C)(C)C6CC[C@@]5(C)[C@]3(C)C[C@H]4O)OC[C@@H](O)[C@@H]2O)[C@H](O)[C@H](O)[C@H]1O[C@@H]1OC[C@H](O)[C@H](O[C@@H]2OC[C@@H](O)[C@H](O)[C@H]2O)[C@H]1O` (some centres undefined) was 18.3% [at 6.55 µM] (inactive). The value for `CC(=O)N[C@H](Cc1ccc(O)cc1)C(=O)N[C@H](CCCN=C(N)N)C(=O)N[C@H](Cc1ccccc1)C(N)=O` (Ac-[dY]-[dR]-[dF]-NH2) was 17.8% (inactive); that for `CC(NCc1ccc(OCc2cccc(F)c2)cc1)C(N)=O` (centres undefined) was -3.15% (inactive).

As to `Cc1coc2c1CC1OC1(C)CCC1OC1(C)C2` (centres undefined), the “activity change, negative = cytotoxicity” value is 3.31% (inactive). The value for `C[C@]12CCC[C@](C)(C(=O)O)C1CCC13C=C(CO)C(CCC12)C3` (some centres undefined) was 17.1% [at 38.5 µM] (inactive); that for `COc1cc(/C=C/C(=O)OC(C)(C)C(OC2OC(CO)C(O)C(O)C2O)C(=O)OCc2ccc(OC3OC(CO)C(O)C(O)C3O)cc2)ccc1O` (centres undefined) was 0.229% [at 25.3 µM] (inactive). For `COc1cc2c(cc1OC)CN(C(=O)[C@@H](NCc1ccncc1)C(C)(C)C)CC2`, the “activity change, negative = cytotoxicity” value is -4.4% (inactive).

In the case of `O=C1NCc2nc3ccccc3c(=O)n2C1Cc1c[nH]c2ccccc12` (centres undefined), the “activity change, negative = cytotoxicity” value was -3.02% [at 38.5 µM] (inactive). The value for `CC1=CC(=O)CC(C)(C)C1CCC(C)OC1OC(COC(=O)c2cc(O)c(O)c(O)c2)C(O)C(O)C1O` (centres undefined) was -2.55% [at 25.3 µM] (inactive); that for `CC1C/C=C/C=C\CCCCC(O)C/C=C/C(=O)O1` (centres undefined) was 5.45% (inactive); that for `CO[C@@]12CC3[C@@H]([C@@H](O)[C@@H](OC(C)=O)C4[C@](C)(COC(C)=O)CCC[C@]34C)[C@@H](C)C1=CC(=O)O2` (some centres undefined) was -1.12% [at 25.3 µM] (inactive). Then `CC1(C)CCCC2(C)C(CO)C3CCC2C31` (centres undefined), with 16.7% (inactive); and `O=C(O[C@H]1[C@@H]2C=CO[C@@H](O[C@@H]3O[C@H](CO)[C@@H](O)[C@H](O)[C@H]3O)[C@@H]2[C@@]2(CO)O[C@@H]12)c1ccc(O)c(O)c1`, with 9.2% [at 25.3 µM] (inactive).

`C=CC(C)(C)C12CC3C(=O)NC(Cc4cnc[nH]4)C(=O)N3C1Nc1ccccc12` (centres undefined): the “activity change, negative = cytotoxicity” value was 0.576% [at 38.5 µM] (inactive).

Take `C=C1C2=CC(O)C(C)C1(C)CC/C(C)=C/CCC1(C)OC1C2=O` (centres undefined): the “activity change, negative = cytotoxicity” value is -12.6% [at 38.5 µM] (inactive).

As to `C[C@H]1CN(C[C@H](Cc2ccccc2)C(=O)NCC(=O)O)CC[C@@]1(C)c1cccc(O)c1`, the “activity change, negative = cytotoxicity” value is 6.29% (inactive).

`Cn1c(=O)cc(N2CCCC(N)C2)n(Cc2ccccc2C#N)c1=O` (centres undefined): the “activity change, negative = cytotoxicity” value is 4.78% (inactive). The value for `CCC[C@@H]1C[C@@H](C(=O)N[C@@H]([C@H]2O[C@H](SC)[C@H](OP(=O)(O)O)[C@@H](O)[C@H]2O)[C@H](C)Cl)N(C)C1` was 7.88% [at 25.3 µM] (inactive). The value for `COc1cc(/C=C/CO)ccc1O[C@@H]1O[C@H](CO)[C@@H](O)[C@H](O)[C@H]1O` was 8.16% [at 38.5 µM] (inactive); that for `CC1(O)CCC2C(C(=O)O)=COC(OC3OC(CO)C(O)C(O)C3OC(=O)/C=C/c3ccc(O)cc3)C21` (centres undefined) was -0.945% [at 25.3 µM] (inactive).

Regarding `C[C@@H](Nc1cc(NS(=O)(=O)N2CCC2)nc(SCc2cccc(F)c2F)n1)[C@@H](O)CO`, the “activity change, negative = cytotoxicity” value is 7.5% (inactive).
